Structures are written as SMILES. The panel holds about 83,000 compounds, 20% with a hit somewhere; the sample as a whole holds those more often.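 48-hour exposure, single concentration, 96-well plates; percent growth endpoint where 0 means no net growth. Active: below 10.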 Values without a mark were called inactive. Activity calls are given as the source filed them.

The results in this text go back to PubChem BioAssay (NCI).

Among the test systems are DU-145 prostate; K-562 leukemia; MALME-3M melanoma; MDA-MB-231 breast; RXF 393 renal; SF-268 CNS; SF-295 CNS; SF-539 CNS; UACC-257 melanoma; M14 melanoma; HT29 colon; SNB-75 CNS; SNB-19 CNS; U251 CNS; PC-3 prostate; SK-MEL-5 melanoma; UACC-62 melanoma; LOX IMVI melanoma; SK-MEL-28 melanoma; HCT-15 colon.
Common to all, as to assay: NCI-60 one-dose screen, 48 h (100 = growth as untreated, 0 = no growth, -100 = all killed)
Holding throughout (conditions): 10 µM unless noted

With `Cn1c(=O)c2c(nc(Cl)n2CCl)n(C)c1=O`, the growth in the assay on DU-145 prostate is 113%; with K-562 leukemia, 21.3%; in the assay on MALME-3M melanoma it was 75.6%; in the assay on MDA-MB-231 breast, 105%; with RXF 393 renal, 53%; in the assay with SF-268 CNS it was 104%. For the same molecule, the growth is 112% with SF-295 CNS; 103% in the assay with SF-539 CNS; 84.5% with UACC-257 melanoma; 12.4% in the assay on M14 melanoma; 80.9% in the assay with HT29 colon; 94% with SNB-75 CNS. The growth in the assay on SNB-19 CNS is 100%; in the assay on U251 CNS it was 96%; in the assay on PC-3 prostate, 98.5%; in the assay on SK-MEL-5 melanoma, 88.1%; in the assay with UACC-62 melanoma, 94.7%; in the assay with LOX IMVI melanoma, -0.952% (active). The growth in the assay with SK-MEL-28 melanoma is 55%.

As to `COc1ccc(Nc2nnc(SCc3ccccc3F)s2)cc1`, the growth with DU-145 prostate was 111%; in the assay on K-562 leukemia, 92.4%; in the assay on MALME-3M melanoma it was 119%; with MDA-MB-231 breast, 98.4%; with RXF 393 renal, 101%; in the assay with SF-268 CNS, 103%. The growth was 97.7% in the assay with SF-295 CNS; 104% with SF-539 CNS; 106% in the assay on UACC-257 melanoma; 108% in the assay with M14 melanoma; 102% in the assay with SNB-75 CNS; 103% in the assay with SNB-19 CNS. The growth in the assay on U251 CNS is 104%; in the assay on PC-3 prostate, 85.6%; in the assay with SK-MEL-5 melanoma, 104%; in the assay on UACC-62 melanoma, 74.8%; in the assay with LOX IMVI melanoma, 104%; with SK-MEL-28 melanoma, 109%.

With `O=C(Nc1ccccc1-c1nc2ccccc2c(=O)[nH]1)c1cc2ccccc2[nH]1`, the growth is 102% in the assay with DU-145 prostate; 94.1% with K-562 leukemia; 107% in the assay with MALME-3M melanoma; 79.7% in the assay on MDA-MB-231 breast; 98.4% in the assay with RXF 393 renal; 91.9% in the assay on SF-268 CNS. The growth with SF-295 CNS is 91.3%; in the assay on SF-539 CNS, 89.5%; with UACC-257 melanoma, 83.4%; with M14 melanoma, 91.7%; in the assay with HT29 colon it was 91.6%; with SNB-75 CNS it was 63%. Besides, the growth with SNB-19 CNS was 93.4%; in the assay on U251 CNS, 92.3%; with PC-3 prostate it was 78.3%; in the assay on SK-MEL-5 melanoma, 81.2%; in the assay on UACC-62 melanoma, 84.9%; in the assay with LOX IMVI melanoma, 88%. Moreover, the growth in the assay on SK-MEL-28 melanoma is 99.9%.

Consider `COC(=O)c1c2c(c[n+]([O-])c1C)C(=O)C=CC2=O`, for which the growth was 74.1% with DU-145 prostate; 2.05% (active) in the assay on K-562 leukemia; -97.1% (active) in the assay on MALME-3M melanoma; 49.9% in the assay with MDA-MB-231 breast; 57.3% in the assay on RXF 393 renal; 68.7% in the assay on SF-268 CNS. Further, the growth was 103% with SF-295 CNS; 83.5% with SF-539 CNS; -35.1% (active) with UACC-257 melanoma; -64.5% (active) in the assay with M14 melanoma; 106% in the assay with HT29 colon; 125% in the assay on SNB-75 CNS. Also, the growth in the assay on SNB-19 CNS was 79.8%; in the assay with U251 CNS, 37.7%; in the assay on PC-3 prostate, 65.8%; with SK-MEL-5 melanoma it was 72%; in the assay with UACC-62 melanoma, 0.925% (active); in the assay with LOX IMVI melanoma it was 47.3%. The growth in the assay with SK-MEL-28 melanoma was 49%.

As to `COc1ccc(C2C(c3nn[nH]n3)=C(N)Oc3c2ccc2ccccc32)cc1` (stereo not given), the growth with DU-145 prostate was 88%; in the assay with K-562 leukemia, 19.2%; in the assay on MALME-3M melanoma, 63.7%; in the assay on MDA-MB-231 breast it was 31.5%; in the assay with RXF 393 renal, 76.3%; in the assay with SF-268 CNS, 72.1%. In addition, the growth with SF-295 CNS was 77.8%; in the assay with SF-539 CNS, 73.7%; in the assay on UACC-257 melanoma, 89.8%; in the assay on HCT-15 colon, 35%; in the assay on HT29 colon it was 127%; in the assay with SNB-75 CNS, 39.9%. The growth is 67.3% in the assay with SNB-19 CNS; 73.3% in the assay on U251 CNS; 65.5% in the assay with PC-3 prostate; 45.9% in the assay with UACC-62 melanoma; 63.5% in the assay with LOX IMVI melanoma; 57.4% in the assay with SK-MEL-28 melanoma.

For `COc1ccc(-c2ccc3c(c2)sc2nc(-c4ccc(F)cc4)cn23)cc1`, the growth in the assay with DU-145 prostate is 60.3%; in the assay on K-562 leukemia, 76.6%; with MALME-3M melanoma, 101%; in the assay on MDA-MB-231 breast, 93.5%; with RXF 393 renal, 98.8%; with SF-268 CNS it was 110%. Besides, the growth in the assay with SF-295 CNS was 32.5%; in the assay with SF-539 CNS, 100%; with UACC-257 melanoma, 80.9%; with HCT-15 colon, 74.9%; in the assay on SNB-19 CNS it was 103%; in the assay with U251 CNS, 83.3%. The growth with PC-3 prostate was 81.7%; with SK-MEL-5 melanoma it was 33.1%; in the assay on UACC-62 melanoma, 65%; in the assay on LOX IMVI melanoma it was 102%; in the assay on SK-MEL-28 melanoma, 105%.

As for `Cc1ccc2nc3ccccc3c(NCc3ccccc3)c2c1`, the growth in the assay on DU-145 prostate is 35.8%; with K-562 leukemia, 10.9%; in the assay on MALME-3M melanoma it was 55.2%; in the assay on MDA-MB-231 breast it was 35.8%; with RXF 393 renal, 1.32% (active); in the assay with SF-268 CNS, 69%. In addition, the growth in the assay with SF-295 CNS is 28.1%; with SF-539 CNS it was 23.2%; in the assay with UACC-257 melanoma, 56.6%; in the assay on HT29 colon it was 11.6%; with SNB-75 CNS it was 65%; in the assay with SNB-19 CNS, 31.8%. The growth is 37% in the assay on U251 CNS; 29.7% with PC-3 prostate; 58.8% with SK-MEL-5 melanoma; 56.4% with UACC-62 melanoma; 9.08% (active) in the assay with LOX IMVI melanoma; 78% in the assay with SK-MEL-28 melanoma.

For the molecule `COc1ccc2oc3c(C)c4c(c(C)c3c2c1)C(=O)N(Cc1ccccc1)C4=O`, the growth is 97.1% with DU-145 prostate; 92.3% in the assay with K-562 leukemia; 92.5% in the assay on MALME-3M melanoma; 90.3% with MDA-MB-231 breast; 99% in the assay on RXF 393 renal; 87.8% in the assay with SF-268 CNS. Besides, the growth was 101% with SF-295 CNS; 89.7% with SF-539 CNS; 105% in the assay with UACC-257 melanoma; 101% in the assay with HCT-15 colon; 96.1% with HT29 colon; 85.9% with SNB-75 CNS. The growth in the assay on SNB-19 CNS is 95.1%; in the assay on U251 CNS it was 83.5%; in the assay with PC-3 prostate, 85.5%; with SK-MEL-5 melanoma it was 99.6%; in the assay on UACC-62 melanoma, 92.5%; with LOX IMVI melanoma, 94%. The growth in the assay on SK-MEL-28 melanoma is 103%.

On to `C=C1C(=O)O[C@H]2[C@H]1CC/C(COC(=O)C(=O)c1cn(C)c3ccc(OC)cc13)=C\CC[C@@]1(C)O[C@@H]21`, for which the growth with DU-145 prostate was -79% (active); with K-562 leukemia, 2.97% (active); with MALME-3M melanoma, -74.8% (active); in the assay on MDA-MB-231 breast, -58.4% (active); in the assay on RXF 393 renal, -94.8% (active); in the assay on SF-268 CNS, -40.6% (active). Further, the growth was 10.2% with SF-295 CNS; -66.9% (active) with SF-539 CNS; -72.1% (active) in the assay with UACC-257 melanoma; -52.7% (active) with HT29 colon; -76.7% (active) with SNB-75 CNS; -13.8% (active) in the assay with SNB-19 CNS. Also, the growth with U251 CNS was -92.5% (active); with PC-3 prostate, -59.2% (active); in the assay on SK-MEL-5 melanoma, -100% (active); in the assay with UACC-62 melanoma, -84.8% (active); with LOX IMVI melanoma it was -88.5% (active); in the assay on SK-MEL-28 melanoma, -65.3% (active).
